Assay results: PubChem BioAssay (NCI)
The panel holds about 79,000 compounds, 15% with a hit somewhere; the sample as a whole holds those more often. Values without a mark were called inactive. Activity calls are given as the source filed them. Rule as the data show it: active = growth inhibition above about 70%; inactive = the rest.

Assays:
[1] = NCI Yeast Anticancer Drug Screen. Data for the rad50 strain (AID 155);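 also: 0% = growth of vehicle-only cultures of the same strain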; settings: S. cerevisiae rad50 strain growth inhibition; at 50.0 µM; hits give high values
In short: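 DNA repair mutant yeast, compound exposure, growth read-out; inhibition is taken relative to vehicle.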

[2] = NCI Yeast Anticancer Drug Screen. Data for the mec2-1 strain (AID 157); settings: S. cerevisiae mec2-1 strain, at 50.0 µM, hits give high values
In short: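 Mutant yeast (mec2-1) grown with compound; growth inhibition relative to vehicle control reported.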

[3] = NCI Yeast Anticancer Drug Screen. Data for the sgs1 mgt1 strain (AID 161);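 also: 0% = growth of cultures given vehicle only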; settings: S. cerevisiae sgs1 mgt1 strain, at 50.0 µM, hits give high values
In short: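 Percent growth inhibition was derived by comparing compound-exposed mutant yeast with vehicle-exposed cultures. The strain carries alterations in DNA damage repair.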

[4] = NCI Yeast Anticancer Drug Screen. Data for the cln2 rad14 strain (AID 165);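 also: 0% = growth equal to vehicle treated cultures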; settings: S. cerevisiae cln2 rad14 strain, at 50.0 µM, hits give high values
In short: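 Readout is yeast growth inhibition versus vehicle-treated controls, using a strain with cln2 and rad14 alterations exposed to compound.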

[5] = NCI Yeast Anticancer Drug Screen. Data for the bub3 strain (AID 167); settings: S. cerevisiae bub3 mutant strain, at 50.0 µM, hits give high values
In short: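 In this screen, a yeast mutant lacking normal mitotic checkpoint function is challenged with compound. Relative growth versus vehicle gives the inhibition value.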

[6] = NCI Yeast Anticancer Drug Screen. Data for the mlh1 rad18 strain (AID 175); settings: S. cerevisiae mlh1 rad18 strain growth inhibition; at 50.0 µM; hits give high values
In short: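 Genetically defined yeast (DNA repair-deficient) exposed to compounds; growth inhibition determined relative to vehicle.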

Work on CC(C)CC(CC(C)C)NCC(C)OC(=O)c1ccc(N(C)C)cc1 (stereo not drawn) yielded a growth inhibition [1] of 57.5%, a growth inhibition [2] of -4.2% and a growth inhibition [3] of 20.2%. For the same molecule, the growth inhibition [4] was -7.55%, the growth inhibition [5] was 2.6% and the growth inhibition [6] was 1.3%.
With CCCCS(=O)(=O)N1CCCC1 the growth inhibition [1] was 4.15%, the growth inhibition [2] was -10.3% and the growth inhibition [3] was 1.9%. It also gave a growth inhibition [4] of -28.2%, a growth inhibition [5] of -5% and a growth inhibition [6] of -5.85%.
COC(=O)C1CC=CCCC1=O (stereo not drawn) showed a growth inhibition [1] of -3.8%, a growth inhibition [2] of -10.8% and a growth inhibition [3] of 23.7%. The growth inhibition [4] was 12.2%, the growth inhibition [5] was 43.7% and the growth inhibition [6] was 5.65%.
Work on COc1cc2c(cc1O)CN1Cc3cc(O)c(OC)cc3C2C1 yielded a growth inhibition [1] of -4.95%, a growth inhibition [2] of 2.35% and a growth inhibition [3] of -9.1%. The growth inhibition [4] was -20.9%, the growth inhibition [5] was -10% and the growth inhibition [6] was 13.3%.
Work on N#CC1(N)c2ccccc2-c2ccccc21 yielded a growth inhibition [1] of 34.8%, a growth inhibition [2] of 1.95% and a growth inhibition [3] of 3.4%. The growth inhibition [4] was 9.65%, the growth inhibition [5] was 3.65% and the growth inhibition [6] was 4.8%.
CCOc1ccc(-c2cc(-c3ccc(OCC)cc3)cc(-c3ccc(OCC)cc3)c2)cc1 gave a growth inhibition [1] of -2.05%, a growth inhibition [2] of -9.7% and a growth inhibition [3] of 1.3%. The growth inhibition [4] was -7.2%, the growth inhibition [5] was -5.05% and the growth inhibition [6] was -2.85%.
In the case of CCCCCCCCC(=O)Nc1nc2nc[nH]c2c(=O)[nH]1, the growth inhibition [1] is reported as -9.65%, the growth inhibition [2] is reported as -33.2% and the growth inhibition [3] is reported as -15.3%. For the same molecule, the growth inhibition [4] was -30.1%, the growth inhibition [5] was -14.3% and the growth inhibition [6] was -5.45%.
With O=Cc1cc(Cl)cc(Cl)c1 the growth inhibition [1] was 5%, the growth inhibition [2] was -18.1% and the growth inhibition [3] was 0.85%. For the same molecule, the growth inhibition [4] was 8.7%, the growth inhibition [5] was 8.95% and the growth inhibition [6] was 6.55%.
O=C([O-])C[n+]1ccccc1 showed a growth inhibition [1] of -11.3%, a growth inhibition [2] of -2.75% and a growth inhibition [3] of -14.5%. For the same molecule, the growth inhibition [4] was -35.9%, the growth inhibition [5] was -19.1% and the growth inhibition [6] was -14.4%.
In the case of C=C1C(=O)O[C@H]2/C=C(/C)C3=CC(=O)[C@@](C)(C[C@@H](OC(=O)/C(C)=C\C)C12)O3 (stereo partly drawn), the growth inhibition [1] is reported as 73.5% (active), the growth inhibition [2] is reported as 80.8% (active) and the growth inhibition [3] is reported as 81.2% (active). The growth inhibition [4] was 64.8%, the growth inhibition [5] was 77.9% (active) and the growth inhibition [6] was 75.8% (active).
Work on O=CC1OC(c2ccccc2)OC1C1OC(c2ccccc2)OC1C=O (stereo not drawn) yielded a growth inhibition [1] of 19.4%, a growth inhibition [2] of 13.7% and a growth inhibition [3] of 19.2%. For the same molecule, the growth inhibition [4] was -22.6%, the growth inhibition [5] was 17.9% and the growth inhibition [6] was 22.8%.
COc1c(OC2OC(CO)C(O)C(O)C2O)cc2occ(-c3ccc4c(c3)OCO4)c(=O)c2c1O (stereo not drawn) gave a growth inhibition [1] of 23.6%, a growth inhibition [2] of -9.7% and a growth inhibition [3] of -10%. The growth inhibition [4] was 4.6%, the growth inhibition [5] was 12.1% and the growth inhibition [6] was 18.6%.
For COC(=O)c1ccc(NC(=O)c2cc(OC)c(OC)c(OC)c2)cc1, the growth inhibition [1] was -24.3%, the growth inhibition [2] was -24.1% and the growth inhibition [3] was -19.4%. The growth inhibition [4] was -5.05%, the growth inhibition [5] was -9% and the growth inhibition [6] was -24%.
With C[N+]1(C)CC=C(N2CCOCC2)CC1 the growth inhibition [1] was -27.6%, the growth inhibition [2] was -25.1% and the growth inhibition [3] was -18.8%. It also gave a growth inhibition [4] of -30%, a growth inhibition [5] of -12.9% and a growth inhibition [6] of -14.4%.
CN(C)CC1CCc2ccccc2C1=O (stereo not drawn) gave a growth inhibition [1] of -16.1%, a growth inhibition [2] of -37.2% and a growth inhibition [3] of -46.8%. It also gave a growth inhibition [4] of -2.05%, a growth inhibition [5] of -52.1% and a growth inhibition [6] of -48.1%.
Work on O=C(NCc1ccncc1)Nc1ccc(Cc2ccc(NC(=O)NCc3ccncc3)cc2)cc1 yielded a growth inhibition [1] of -8.05%, a growth inhibition [2] of -19.1% and a growth inhibition [3] of 0.2%. For the same molecule, the growth inhibition [4] was 15.3%, the growth inhibition [5] was 3.5% and the growth inhibition [6] was 4.25%.
With CCOC(OCC)C(=O)NNC(C)C the growth inhibition [1] was 15.4%, the growth inhibition [2] was -7.85% and the growth inhibition [3] was -2.15%. For the same molecule, the growth inhibition [4] was -39.9%, the growth inhibition [5] was 10% and the growth inhibition [6] was -13.9%.
O=C(c1ccc(Cl)cc1Cl)C(CS(=O)(=O)O)CS(=O)(=O)O showed a growth inhibition [1] of -20.9%, a growth inhibition [2] of -27.2% and a growth inhibition [3] of -5.8%. The growth inhibition [4] was -49.4%, the growth inhibition [5] was -5.6% and the growth inhibition [6] was -1.1%.
For CCCC1CCCC1C (stereo not drawn), the growth inhibition [1] was 4.3%, the growth inhibition [2] was 4.25% and the growth inhibition [3] was 8.45%. It also gave a growth inhibition [4] of 5.4%, a growth inhibition [5] of 17.4% and a growth inhibition [6] of -1.85%.
Molecule CCCCC(CC)CNCC(CC)CCCC (stereo not drawn) has a growth inhibition [1] of 33.8%, a growth inhibition [2] of 45.5% and a growth inhibition [3] of 14.8%. It also gave a growth inhibition [4] of 40.6%, a growth inhibition [5] of 5.5% and a growth inhibition [6] of 26.1%.
For O=c1c(-c2ccccc2)c2oc(c1-c1ccccc1)CS(=O)(=O)CCC2, the growth inhibition [1] was 21.9%, the growth inhibition [2] was 20.2% and the growth inhibition [3] was 16%. It also gave a growth inhibition [4] of 12.3%, a growth inhibition [5] of 8.15% and a growth inhibition [6] of -2.35%.
With CCSCCCCSCC the growth inhibition [1] was -2.85%, the growth inhibition [2] was -34.4% and the growth inhibition [3] was -15.7%. For the same molecule, the growth inhibition [4] was 3.35%, the growth inhibition [5] was 6.3% and the growth inhibition [6] was -2.2%.
For CCO/C(C)=N/NC(=O)c1n[nH]c2ccccc12, the growth inhibition [1] was 4.1%, the growth inhibition [2] was -1.45% and the growth inhibition [3] was -10.6%. For the same molecule, the growth inhibition [4] was 0.05%, the growth inhibition [5] was -11.3% and the growth inhibition [6] was 12%.
Molecule O=C(C[n+]1ccccc1)c1ccc([N+](=O)[O-])cc1 has a growth inhibition [1] of -3.35%, a growth inhibition [2] of -2.2% and a growth inhibition [3] of -4.45%. It also gave a growth inhibition [4] of -30.1%, a growth inhibition [5] of -6.7% and a growth inhibition [6] of 38.7%.
COCc1ccc(C(=O)Nc2c(N)ncnc2N)cc1 gave a growth inhibition [1] of 5.4%, a growth inhibition [2] of 13.7% and a growth inhibition [3] of -0.15%. It also gave a growth inhibition [4] of 0.9%, a growth inhibition [5] of 23.7% and a growth inhibition [6] of -0.1%.
c1ccc(CNC(Cc2ccccc2)c2ccc(OCc3ccccc3)cc2)cc1 (stereo not drawn) gave a growth inhibition [1] of -15.2%, a growth inhibition [2] of -17.6% and a growth inhibition [3] of 4%. For the same molecule, the growth inhibition [4] was 11.8%, the growth inhibition [5] was -10.2% and the growth inhibition [6] was -10.6%.
Molecule CCOC(=O)C(NC(=S)Cc1ccccc1)C(=O)OCC has a growth inhibition [1] of 10.1%, a growth inhibition [2] of -2.85% and a growth inhibition [3] of -4.8%. For the same molecule, the growth inhibition [4] was -5.7%, the growth inhibition [5] was 9.75% and the growth inhibition [6] was -0.35%.
In the case of Clc1ccccc1-c1nnc(-c2cccc(-c3nnc(-c4ccccc4Cl)o3)n2)o1, the growth inhibition [1] is reported as -1.65%, the growth inhibition [2] is reported as 6.75% and the growth inhibition [3] is reported as -6.55%. For the same molecule, the growth inhibition [4] was -9.1%, the growth inhibition [5] was -3.4% and the growth inhibition [6] was 12%.
With c1ccc(CCCCc2ccccc2)cc1 the growth inhibition [1] was 25.1%, the growth inhibition [2] was 3.2% and the growth inhibition [3] was 14.1%. For the same molecule, the growth inhibition [4] was 6.4%, the growth inhibition [5] was 3.35% and the growth inhibition [6] was 11.4%.
For O=[N+]([O-])c1ccc(Nc2ccccc2)nc1, the growth inhibition [1] was -22.7%, the growth inhibition [2] was -35.5% and the growth inhibition [3] was 7.35%. It also gave a growth inhibition [4] of 2.7%, a growth inhibition [5] of -5.5% and a growth inhibition [6] of -5.05%.
COc1ccc(C(=O)O)cc1 showed a growth inhibition [1] of 12.3%, a growth inhibition [2] of -19.8% and a growth inhibition [3] of -32.7%. The growth inhibition [4] was -41%, the growth inhibition [5] was -2.9% and the growth inhibition [6] was -4.25%.
Molecule C=CCNC(=S)Nc1ccccc1 has a growth inhibition [1] of -1.8%, a growth inhibition [2] of -9.95% and a growth inhibition [3] of 4.25%. It also gave a growth inhibition [4] of -5.1%, a growth inhibition [5] of -18.9% and a growth inhibition [6] of -11.9%.
N#CC1CCCC(c2ccccc2)(C2CCCCC2)C1=O (stereo not drawn) showed a growth inhibition [1] of 7.4%, a growth inhibition [2] of 13.1% and a growth inhibition [3] of 10.2%. For the same molecule, the growth inhibition [4] was 26.4%, the growth inhibition [5] was 2.85% and the growth inhibition [6] was -0.9%.
In the case of O=C(OCCCCNC1CCCCC1)c1ccc([N+](=O)[O-])cc1, the growth inhibition [1] is reported as 9.65%, the growth inhibition [2] is reported as 3% and the growth inhibition [3] is reported as -7.05%. For the same molecule, the growth inhibition [4] was -7.3%, the growth inhibition [5] was -13.6% and the growth inhibition [6] was 5.25%.
Work on Cc1cc(N(CCC#N)CCC#N)ccc1/C(N=Nc1ccc([N+](=O)[O-])cc1)=N\NC(=O)c1cc(Cl)ccc1C(=O)c1ccccc1 yielded a growth inhibition [1] of 9.3%, a growth inhibition [2] of 3.15% and a growth inhibition [3] of -15.7%. The growth inhibition [4] was -4.25%, the growth inhibition [5] was -22.4% and the growth inhibition [6] was 7.7%.
Molecule [N-]=[N+]=Nc1ccnc2cc(C(F)(F)F)ccc12 has a growth inhibition [1] of -31.5%, a growth inhibition [2] of 3.35% and a growth inhibition [3] of -2.25%. It also gave a growth inhibition [4] of -36.7%, a growth inhibition [5] of 4.45% and a growth inhibition [6] of 11.1%.
CCCCCCCCCCCC(=O)O gave a growth inhibition [1] of -0.85%, a growth inhibition [2] of 0.7% and a growth inhibition [3] of 25.6%. For the same molecule, the growth inhibition [4] was -7.45%, the growth inhibition [5] was 10.1% and the growth inhibition [6] was 19.2%.
Work on Cc1ccc(S(=O)(=O)OCC2OC(C)(C)OC2COS(=O)(=O)c2ccc(C)cc2)cc1 (stereo not drawn) yielded a growth inhibition [1] of 25%, a growth inhibition [2] of -5.65% and a growth inhibition [3] of 6.7%. It also gave a growth inhibition [4] of -38.6%, a growth inhibition [5] of 6.2% and a growth inhibition [6] of 10.3%.
